Experimental data reported in ChEMBL document CHEMBL2218924, “A broad activity screen in support of a chemogenomic map for kinase signalling research and drug discovery” (Biochem J, 2013).

Experiments:
[1] = target: T1, Serine/threonine-protein kinase 17A (Homo sapiens) (UniProt Q9UEE5); conditions: at 1 µM
T1 sequence (whole entry): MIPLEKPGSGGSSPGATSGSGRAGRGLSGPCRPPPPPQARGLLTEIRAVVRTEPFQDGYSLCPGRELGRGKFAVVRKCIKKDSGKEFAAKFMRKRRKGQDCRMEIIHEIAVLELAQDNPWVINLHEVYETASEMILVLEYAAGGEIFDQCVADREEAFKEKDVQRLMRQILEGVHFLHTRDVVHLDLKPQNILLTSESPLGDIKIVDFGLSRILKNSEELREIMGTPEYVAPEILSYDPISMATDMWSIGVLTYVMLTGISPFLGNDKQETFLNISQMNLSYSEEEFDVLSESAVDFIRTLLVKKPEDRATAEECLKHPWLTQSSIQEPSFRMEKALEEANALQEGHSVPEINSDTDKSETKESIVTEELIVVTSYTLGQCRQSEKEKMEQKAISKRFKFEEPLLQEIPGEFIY

[2] = target: T1, Serine/threonine-protein kinase 17A (Homo sapiens); conditions: at 10 µM
[3] = target: T2, Dual specificity tyrosine-phosphorylation-regulated kinase 2 (Homo sapiens) (UniProt Q92630); conditions: at 1 µM
T2 sequence (whole entry): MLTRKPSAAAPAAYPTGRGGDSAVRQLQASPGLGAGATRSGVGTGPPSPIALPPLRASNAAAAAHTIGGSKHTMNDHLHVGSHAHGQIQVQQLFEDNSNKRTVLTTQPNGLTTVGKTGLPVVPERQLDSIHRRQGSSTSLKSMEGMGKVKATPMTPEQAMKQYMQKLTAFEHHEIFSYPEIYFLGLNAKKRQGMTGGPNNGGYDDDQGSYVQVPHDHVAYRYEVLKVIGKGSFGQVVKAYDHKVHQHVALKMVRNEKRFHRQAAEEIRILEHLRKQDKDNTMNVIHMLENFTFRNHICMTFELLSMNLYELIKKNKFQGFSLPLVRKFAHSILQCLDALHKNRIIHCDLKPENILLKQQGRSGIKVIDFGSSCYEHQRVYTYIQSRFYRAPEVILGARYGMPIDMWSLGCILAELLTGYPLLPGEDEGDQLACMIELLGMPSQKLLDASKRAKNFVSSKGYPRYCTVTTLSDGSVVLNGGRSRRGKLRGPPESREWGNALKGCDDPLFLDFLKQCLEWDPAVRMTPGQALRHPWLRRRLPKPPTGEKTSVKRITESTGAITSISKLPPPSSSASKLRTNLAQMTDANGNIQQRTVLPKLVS

[4] = target: T2, Dual specificity tyrosine-phosphorylation-regulated kinase 2 (Homo sapiens); conditions: at 10 µM
[5] = target: T3, Ephrin type-A receptor 1 (Homo sapiens) (UniProt P21709); conditions: at 1 µM
T3 sequence (whole entry): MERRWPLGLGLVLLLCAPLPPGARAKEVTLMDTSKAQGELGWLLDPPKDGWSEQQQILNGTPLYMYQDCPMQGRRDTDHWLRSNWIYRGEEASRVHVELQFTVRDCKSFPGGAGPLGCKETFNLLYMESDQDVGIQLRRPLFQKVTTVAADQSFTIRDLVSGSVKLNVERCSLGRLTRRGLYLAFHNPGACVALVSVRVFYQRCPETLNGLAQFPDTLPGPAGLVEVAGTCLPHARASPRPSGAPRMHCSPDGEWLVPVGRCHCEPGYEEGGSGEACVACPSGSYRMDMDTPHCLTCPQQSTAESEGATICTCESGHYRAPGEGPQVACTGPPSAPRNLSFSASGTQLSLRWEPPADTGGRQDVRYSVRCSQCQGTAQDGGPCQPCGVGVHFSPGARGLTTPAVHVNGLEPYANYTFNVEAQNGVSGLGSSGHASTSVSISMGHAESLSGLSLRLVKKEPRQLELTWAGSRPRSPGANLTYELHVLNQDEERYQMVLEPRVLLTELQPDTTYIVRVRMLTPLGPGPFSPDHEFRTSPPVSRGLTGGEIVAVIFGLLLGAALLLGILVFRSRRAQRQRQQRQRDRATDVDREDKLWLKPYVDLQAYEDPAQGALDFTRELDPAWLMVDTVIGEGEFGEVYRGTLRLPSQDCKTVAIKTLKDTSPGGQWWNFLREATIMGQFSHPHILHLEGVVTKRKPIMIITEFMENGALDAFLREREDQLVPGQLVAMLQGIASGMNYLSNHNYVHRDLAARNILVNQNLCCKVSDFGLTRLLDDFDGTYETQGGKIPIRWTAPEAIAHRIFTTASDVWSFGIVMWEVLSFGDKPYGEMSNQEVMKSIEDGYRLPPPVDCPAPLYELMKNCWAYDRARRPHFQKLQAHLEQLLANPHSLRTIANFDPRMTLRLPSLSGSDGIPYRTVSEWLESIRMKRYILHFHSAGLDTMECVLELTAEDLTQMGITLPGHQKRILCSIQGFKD

[6] = target: T3, Ephrin type-A receptor 1 (Homo sapiens); conditions: at 10 µM
[7] = target: Ephrin type-A receptor 2 (Homo sapiens) (UniProt P29317); conditions: at 1 µM
[8] = target: Ephrin type-A receptor 2 (Homo sapiens) (UniProt P29317); conditions: at 10 µM
[9] = target: T4, Ephrin type-A receptor 3 (Homo sapiens) (UniProt P29320); conditions: at 1 µM
T4 sequence (whole entry): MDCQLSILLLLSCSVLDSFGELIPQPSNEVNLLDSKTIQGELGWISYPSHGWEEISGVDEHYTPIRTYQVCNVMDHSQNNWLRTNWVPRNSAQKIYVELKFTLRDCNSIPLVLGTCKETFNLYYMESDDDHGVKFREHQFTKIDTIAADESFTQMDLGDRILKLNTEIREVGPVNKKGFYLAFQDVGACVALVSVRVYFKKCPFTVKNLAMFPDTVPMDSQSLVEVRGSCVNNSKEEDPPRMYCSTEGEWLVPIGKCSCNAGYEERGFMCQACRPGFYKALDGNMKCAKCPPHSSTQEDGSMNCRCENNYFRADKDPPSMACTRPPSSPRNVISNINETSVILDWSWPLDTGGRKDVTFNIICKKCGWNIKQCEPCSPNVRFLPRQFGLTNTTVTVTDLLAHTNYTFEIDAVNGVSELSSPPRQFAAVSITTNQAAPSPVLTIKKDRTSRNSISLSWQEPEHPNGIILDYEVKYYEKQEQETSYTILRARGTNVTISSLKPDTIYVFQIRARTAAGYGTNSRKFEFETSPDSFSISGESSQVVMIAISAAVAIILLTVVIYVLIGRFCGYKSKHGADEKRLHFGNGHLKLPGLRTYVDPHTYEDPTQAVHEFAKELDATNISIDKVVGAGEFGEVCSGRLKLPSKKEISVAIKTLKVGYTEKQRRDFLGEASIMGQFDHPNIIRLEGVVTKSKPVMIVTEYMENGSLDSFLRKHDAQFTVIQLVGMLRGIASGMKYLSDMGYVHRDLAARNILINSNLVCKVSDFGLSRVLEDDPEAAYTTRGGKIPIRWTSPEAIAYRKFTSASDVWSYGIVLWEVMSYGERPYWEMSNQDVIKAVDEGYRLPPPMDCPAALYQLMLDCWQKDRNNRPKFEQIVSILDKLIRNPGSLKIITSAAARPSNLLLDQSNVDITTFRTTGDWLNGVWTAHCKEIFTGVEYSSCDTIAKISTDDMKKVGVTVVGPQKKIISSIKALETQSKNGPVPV

[10] = target: T4, Ephrin type-A receptor 3 (Homo sapiens); conditions: at 10 µM
[11] = target: Ephrin type-A receptor 4 (Homo sapiens) (UniProt P54764); conditions: at 1 µM
[12] = target: Ephrin type-A receptor 4 (Homo sapiens) (UniProt P54764); conditions: at 10 µM
[13] = target: Ephrin type-A receptor 5 (Homo sapiens) (UniProt P54756); conditions: at 1 µM
[14] = target: Ephrin type-A receptor 5 (Homo sapiens) (UniProt P54756); conditions: at 10 µM
[15] = target: Ephrin type-A receptor 7 (Homo sapiens) (UniProt Q15375); conditions: at 1 µM
[16] = target: Ephrin type-A receptor 7 (Homo sapiens) (UniProt Q15375); conditions: at 10 µM
[17] = target: T5, Ephrin type-A receptor 8 (Homo sapiens) (UniProt P29322); conditions: at 1 µM
T5 sequence (whole entry): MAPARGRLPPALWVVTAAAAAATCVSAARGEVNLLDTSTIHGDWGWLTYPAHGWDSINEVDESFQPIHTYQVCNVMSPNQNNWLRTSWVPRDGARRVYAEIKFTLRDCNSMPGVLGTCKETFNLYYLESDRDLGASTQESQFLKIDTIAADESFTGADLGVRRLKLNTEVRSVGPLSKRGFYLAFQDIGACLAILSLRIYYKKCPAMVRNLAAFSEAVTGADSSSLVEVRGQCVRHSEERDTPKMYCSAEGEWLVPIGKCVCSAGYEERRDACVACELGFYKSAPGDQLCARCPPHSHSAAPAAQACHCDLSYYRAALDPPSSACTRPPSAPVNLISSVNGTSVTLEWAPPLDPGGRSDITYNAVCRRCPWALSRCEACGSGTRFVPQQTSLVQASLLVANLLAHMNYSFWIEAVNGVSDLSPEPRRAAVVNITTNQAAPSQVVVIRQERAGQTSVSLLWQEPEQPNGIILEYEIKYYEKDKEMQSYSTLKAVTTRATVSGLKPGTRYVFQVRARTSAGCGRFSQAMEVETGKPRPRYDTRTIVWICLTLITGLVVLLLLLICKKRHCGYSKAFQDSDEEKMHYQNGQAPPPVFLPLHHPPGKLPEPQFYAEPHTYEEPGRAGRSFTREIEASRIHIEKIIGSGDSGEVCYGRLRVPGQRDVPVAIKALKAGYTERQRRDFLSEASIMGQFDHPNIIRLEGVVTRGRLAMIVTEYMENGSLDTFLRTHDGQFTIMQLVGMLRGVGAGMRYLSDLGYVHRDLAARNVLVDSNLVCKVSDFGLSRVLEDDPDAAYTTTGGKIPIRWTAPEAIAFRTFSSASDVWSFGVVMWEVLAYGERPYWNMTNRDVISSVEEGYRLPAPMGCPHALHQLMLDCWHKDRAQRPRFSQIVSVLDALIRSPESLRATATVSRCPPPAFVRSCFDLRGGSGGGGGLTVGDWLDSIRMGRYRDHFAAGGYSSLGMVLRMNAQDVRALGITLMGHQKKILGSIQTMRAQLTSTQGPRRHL

[18] = target: T5, Ephrin type-A receptor 8 (Homo sapiens); conditions: at 10 µM
[19] = target: T6, Ephrin type-B receptor 1 (Homo sapiens) (UniProt P54762); conditions: at 1 µM
T6 sequence (whole entry): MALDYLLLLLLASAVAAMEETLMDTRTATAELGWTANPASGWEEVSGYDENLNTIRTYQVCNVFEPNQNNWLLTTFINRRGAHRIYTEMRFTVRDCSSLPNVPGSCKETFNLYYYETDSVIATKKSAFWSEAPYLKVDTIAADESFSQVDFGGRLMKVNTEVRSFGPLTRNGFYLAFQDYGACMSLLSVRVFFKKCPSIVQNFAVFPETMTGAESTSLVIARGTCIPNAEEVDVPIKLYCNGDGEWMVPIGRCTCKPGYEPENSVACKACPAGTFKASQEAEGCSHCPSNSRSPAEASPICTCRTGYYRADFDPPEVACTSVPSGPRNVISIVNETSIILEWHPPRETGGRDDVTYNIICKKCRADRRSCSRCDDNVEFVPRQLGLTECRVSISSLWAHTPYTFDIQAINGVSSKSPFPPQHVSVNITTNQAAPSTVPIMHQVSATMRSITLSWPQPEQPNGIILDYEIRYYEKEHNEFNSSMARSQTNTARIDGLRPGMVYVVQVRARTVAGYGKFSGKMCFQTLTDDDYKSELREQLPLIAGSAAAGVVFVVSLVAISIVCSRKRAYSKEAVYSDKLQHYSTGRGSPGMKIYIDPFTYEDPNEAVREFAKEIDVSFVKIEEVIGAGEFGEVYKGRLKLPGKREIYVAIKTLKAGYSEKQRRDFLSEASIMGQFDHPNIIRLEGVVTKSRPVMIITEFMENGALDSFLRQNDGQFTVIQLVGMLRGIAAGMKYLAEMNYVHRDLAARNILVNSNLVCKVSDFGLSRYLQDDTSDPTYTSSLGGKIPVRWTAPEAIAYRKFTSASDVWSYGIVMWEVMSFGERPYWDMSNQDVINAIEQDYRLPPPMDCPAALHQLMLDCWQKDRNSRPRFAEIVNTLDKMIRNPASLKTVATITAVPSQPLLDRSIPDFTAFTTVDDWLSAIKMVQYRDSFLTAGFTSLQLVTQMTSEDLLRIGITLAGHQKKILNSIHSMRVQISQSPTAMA

Ephrin type-A receptor 4 (Homo sapiens), sequence (P54764 whole entry): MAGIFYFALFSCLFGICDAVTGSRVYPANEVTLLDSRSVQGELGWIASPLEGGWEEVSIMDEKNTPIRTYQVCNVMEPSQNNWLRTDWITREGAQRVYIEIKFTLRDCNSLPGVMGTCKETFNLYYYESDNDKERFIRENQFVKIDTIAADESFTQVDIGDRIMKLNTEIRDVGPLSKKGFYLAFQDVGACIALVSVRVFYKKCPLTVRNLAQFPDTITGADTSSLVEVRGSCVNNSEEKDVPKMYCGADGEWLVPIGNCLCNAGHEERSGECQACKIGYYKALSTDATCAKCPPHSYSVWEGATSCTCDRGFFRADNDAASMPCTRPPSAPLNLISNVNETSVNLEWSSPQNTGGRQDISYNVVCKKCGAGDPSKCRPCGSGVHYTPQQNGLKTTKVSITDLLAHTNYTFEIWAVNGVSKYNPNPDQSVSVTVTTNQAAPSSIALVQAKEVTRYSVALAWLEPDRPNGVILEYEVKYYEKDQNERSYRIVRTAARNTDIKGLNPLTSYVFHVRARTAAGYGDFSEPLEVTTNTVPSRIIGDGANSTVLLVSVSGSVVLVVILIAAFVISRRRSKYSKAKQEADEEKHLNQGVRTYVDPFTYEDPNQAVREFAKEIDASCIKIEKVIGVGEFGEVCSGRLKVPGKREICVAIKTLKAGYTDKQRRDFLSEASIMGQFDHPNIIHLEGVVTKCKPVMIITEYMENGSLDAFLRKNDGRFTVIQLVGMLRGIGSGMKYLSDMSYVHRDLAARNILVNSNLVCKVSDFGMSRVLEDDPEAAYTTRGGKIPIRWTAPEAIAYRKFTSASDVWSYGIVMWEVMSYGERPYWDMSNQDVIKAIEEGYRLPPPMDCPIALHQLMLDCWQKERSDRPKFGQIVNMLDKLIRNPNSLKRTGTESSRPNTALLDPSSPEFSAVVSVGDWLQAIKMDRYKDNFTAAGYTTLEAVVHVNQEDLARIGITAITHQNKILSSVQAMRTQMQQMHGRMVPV
Ephrin type-A receptor 7 (Homo sapiens), sequence (Q15375 28-998 limits assumed): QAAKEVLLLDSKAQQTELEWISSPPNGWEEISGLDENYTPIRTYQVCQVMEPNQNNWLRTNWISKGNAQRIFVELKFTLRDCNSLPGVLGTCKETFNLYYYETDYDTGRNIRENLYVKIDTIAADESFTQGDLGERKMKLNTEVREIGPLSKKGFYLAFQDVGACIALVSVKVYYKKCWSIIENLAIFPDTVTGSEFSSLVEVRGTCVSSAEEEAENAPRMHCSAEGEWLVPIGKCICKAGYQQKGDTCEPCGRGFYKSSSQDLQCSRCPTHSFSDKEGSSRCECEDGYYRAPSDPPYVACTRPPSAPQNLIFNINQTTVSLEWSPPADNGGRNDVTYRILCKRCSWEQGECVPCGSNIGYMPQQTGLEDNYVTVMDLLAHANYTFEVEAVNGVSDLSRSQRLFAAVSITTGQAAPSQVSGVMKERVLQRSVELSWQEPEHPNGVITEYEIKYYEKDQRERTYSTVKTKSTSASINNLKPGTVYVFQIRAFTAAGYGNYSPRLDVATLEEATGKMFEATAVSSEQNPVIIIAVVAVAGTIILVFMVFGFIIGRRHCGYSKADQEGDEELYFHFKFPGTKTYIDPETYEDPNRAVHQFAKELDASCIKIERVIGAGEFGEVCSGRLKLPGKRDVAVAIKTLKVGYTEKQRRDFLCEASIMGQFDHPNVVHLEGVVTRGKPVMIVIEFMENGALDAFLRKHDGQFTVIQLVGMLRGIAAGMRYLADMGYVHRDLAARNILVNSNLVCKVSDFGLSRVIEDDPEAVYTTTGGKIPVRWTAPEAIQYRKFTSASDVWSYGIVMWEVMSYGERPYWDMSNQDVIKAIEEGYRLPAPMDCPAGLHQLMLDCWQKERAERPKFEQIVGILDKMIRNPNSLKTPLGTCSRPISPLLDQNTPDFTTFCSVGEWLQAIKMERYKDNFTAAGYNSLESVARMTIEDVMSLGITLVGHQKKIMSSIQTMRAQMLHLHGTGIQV
Ephrin type-A receptor 5 (Homo sapiens), sequence (P54756 whole entry): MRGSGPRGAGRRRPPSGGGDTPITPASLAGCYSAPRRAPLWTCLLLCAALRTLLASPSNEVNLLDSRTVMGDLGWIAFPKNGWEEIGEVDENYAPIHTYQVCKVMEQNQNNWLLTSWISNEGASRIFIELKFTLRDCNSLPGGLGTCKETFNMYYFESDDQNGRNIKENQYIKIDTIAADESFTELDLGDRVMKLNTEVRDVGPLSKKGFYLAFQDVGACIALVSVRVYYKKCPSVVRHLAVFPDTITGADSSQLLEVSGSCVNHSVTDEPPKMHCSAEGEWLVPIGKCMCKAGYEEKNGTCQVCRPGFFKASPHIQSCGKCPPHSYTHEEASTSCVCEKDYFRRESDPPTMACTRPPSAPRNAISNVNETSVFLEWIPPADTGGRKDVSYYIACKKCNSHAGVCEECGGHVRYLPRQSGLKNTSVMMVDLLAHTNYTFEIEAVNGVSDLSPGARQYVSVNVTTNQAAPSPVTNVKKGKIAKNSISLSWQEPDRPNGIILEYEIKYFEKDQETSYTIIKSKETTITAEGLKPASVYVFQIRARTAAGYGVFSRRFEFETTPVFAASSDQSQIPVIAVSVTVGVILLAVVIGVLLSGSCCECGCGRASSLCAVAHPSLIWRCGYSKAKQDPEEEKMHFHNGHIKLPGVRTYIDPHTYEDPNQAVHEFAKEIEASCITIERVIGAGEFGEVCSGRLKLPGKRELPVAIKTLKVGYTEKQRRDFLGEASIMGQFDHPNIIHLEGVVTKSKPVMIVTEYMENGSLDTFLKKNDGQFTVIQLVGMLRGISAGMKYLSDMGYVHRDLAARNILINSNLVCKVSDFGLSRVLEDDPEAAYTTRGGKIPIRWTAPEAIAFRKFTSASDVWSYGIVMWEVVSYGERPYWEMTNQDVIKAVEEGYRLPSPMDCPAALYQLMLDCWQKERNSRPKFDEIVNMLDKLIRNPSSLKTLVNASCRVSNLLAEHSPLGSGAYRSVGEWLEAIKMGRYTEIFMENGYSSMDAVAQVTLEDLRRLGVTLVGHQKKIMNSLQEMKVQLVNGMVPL
Ephrin type-A receptor 2 (Homo sapiens), sequence (P29317 whole entry): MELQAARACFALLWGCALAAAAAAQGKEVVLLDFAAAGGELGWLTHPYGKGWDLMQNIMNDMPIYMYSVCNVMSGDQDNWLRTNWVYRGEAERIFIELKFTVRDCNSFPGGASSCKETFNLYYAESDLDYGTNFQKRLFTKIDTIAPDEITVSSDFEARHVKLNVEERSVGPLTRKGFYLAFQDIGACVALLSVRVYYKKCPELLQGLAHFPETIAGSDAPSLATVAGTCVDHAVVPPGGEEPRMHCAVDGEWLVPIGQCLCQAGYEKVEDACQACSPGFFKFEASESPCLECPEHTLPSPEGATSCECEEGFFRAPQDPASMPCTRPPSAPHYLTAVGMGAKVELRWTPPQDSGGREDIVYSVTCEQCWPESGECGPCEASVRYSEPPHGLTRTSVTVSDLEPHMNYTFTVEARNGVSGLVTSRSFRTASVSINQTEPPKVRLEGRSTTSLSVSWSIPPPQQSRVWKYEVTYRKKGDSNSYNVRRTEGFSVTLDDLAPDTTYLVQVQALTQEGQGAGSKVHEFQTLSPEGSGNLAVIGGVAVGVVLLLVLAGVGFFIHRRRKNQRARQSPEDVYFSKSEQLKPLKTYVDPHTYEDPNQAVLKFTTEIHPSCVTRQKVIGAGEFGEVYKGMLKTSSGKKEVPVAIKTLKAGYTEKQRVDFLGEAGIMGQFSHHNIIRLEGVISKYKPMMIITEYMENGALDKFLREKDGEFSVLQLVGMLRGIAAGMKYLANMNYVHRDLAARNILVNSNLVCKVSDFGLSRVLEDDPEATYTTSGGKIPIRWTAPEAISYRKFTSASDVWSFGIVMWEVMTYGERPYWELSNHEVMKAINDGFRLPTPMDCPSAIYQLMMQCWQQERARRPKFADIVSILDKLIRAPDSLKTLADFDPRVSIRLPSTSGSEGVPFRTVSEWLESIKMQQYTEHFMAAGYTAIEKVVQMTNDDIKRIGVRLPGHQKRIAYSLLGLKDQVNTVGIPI

Compound | residual activity [1] | residual activity [2] | residual activity [3] | residual activity [4] | residual activity [5] | residual activity [6] | residual activity [7] | residual activity [8] | residual activity [9] | residual activity [10] | residual activity [11] | residual activity [12] | residual activity [13] | residual activity [14] | residual activity [15] | residual activity [16] | residual activity [17] | residual activity [18] | residual activity [19]
C[S+]([O-])c1ccc(-c2nc(-c3ccc(F)cc3)c(-c3ccncc3)[nH]2)cc1 (stereo unspecified) | 123% | 103% | 115% | 98% | 90% | 26% | 95% | 62% | 105% | 86% | 110% | 80% | 96% | 48% | 102% | 65% | 91% | 43% | 106%
N/C(=N\[N+](=O)[O-])N/N=C\c1ccc(-c2cccc([N+](=O)[O-])c2)o1 | 76% | 87% | 90% | 95% | – | 97% | – | – | 97% | 79% | – | – | – | – | – | – | – | – | –
CC(C)[C@H](CO)Nc1nc(Nc2cccc(Cl)c2)c2ncn(C(C)C)c2n1 | 116% | 92% | 99% | 86% | 69% | 14% | 69% | 27% | 86% | 31% | 95% | 47% | 83% | 14% | 76% | 28% | 85% | 46% | 63%
O=C1NC(=O)c2c1c1c3ccccc3n3c1c1c2c2ccccc2n1C1CCC3O1 | 16% | 8% | 91% | 58% | – | – | 94% | 98% | – | – | – | – | 94% | 92% | 100% | 100% | 96% | 94% | –
O=C1Nc2ccc3ncsc3c2/C1=C/c1c[nH]cn1 | 1% | 1% | 1% | -5% | 58% | 24% | 77% | 31% | 82% | 28% | 102% | 68% | 89% | 42% | 77% | 17% | 95% | 72% | 60%
